Measured values: ChEMBL document CHEMBL1961873, “Compounds: GSK PKIS; Assays: Nanosyn kinase panel” (2012)

Legend:
[1] = molecular target: T1, Serine/threonine-protein kinase D2 (Homo sapiens) (UniProt Q9BZL6); settings: at 1 µM;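 further: mean value of PRKD2 inhibition, from the GSK PKIS screening panel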
T1 sequence (whole entry): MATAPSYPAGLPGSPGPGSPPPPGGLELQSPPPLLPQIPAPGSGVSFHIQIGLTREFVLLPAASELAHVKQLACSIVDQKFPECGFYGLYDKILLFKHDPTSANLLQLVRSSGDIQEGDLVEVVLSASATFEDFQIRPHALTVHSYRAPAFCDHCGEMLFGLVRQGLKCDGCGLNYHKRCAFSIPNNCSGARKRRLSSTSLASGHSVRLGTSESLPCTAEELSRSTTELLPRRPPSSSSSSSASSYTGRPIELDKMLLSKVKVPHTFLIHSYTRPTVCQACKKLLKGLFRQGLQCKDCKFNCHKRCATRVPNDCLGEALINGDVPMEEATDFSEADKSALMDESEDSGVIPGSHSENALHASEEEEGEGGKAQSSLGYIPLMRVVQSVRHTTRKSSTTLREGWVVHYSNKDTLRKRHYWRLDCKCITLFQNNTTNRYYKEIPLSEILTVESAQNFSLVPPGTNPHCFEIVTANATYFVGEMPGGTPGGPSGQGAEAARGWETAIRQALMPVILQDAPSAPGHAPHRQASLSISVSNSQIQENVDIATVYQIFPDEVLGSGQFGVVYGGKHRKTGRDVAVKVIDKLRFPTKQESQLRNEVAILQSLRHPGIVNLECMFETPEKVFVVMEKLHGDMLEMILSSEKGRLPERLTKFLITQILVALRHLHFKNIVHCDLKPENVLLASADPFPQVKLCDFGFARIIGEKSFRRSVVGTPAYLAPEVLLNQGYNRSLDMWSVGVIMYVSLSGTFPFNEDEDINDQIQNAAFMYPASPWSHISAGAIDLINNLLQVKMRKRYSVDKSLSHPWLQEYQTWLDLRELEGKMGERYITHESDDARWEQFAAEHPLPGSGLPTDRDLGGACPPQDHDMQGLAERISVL

[2] = molecular target: T2, Serine/threonine-protein kinase D3 (Homo sapiens) (UniProt O94806); settings: at 0.1 µM
T2 sequence (whole entry): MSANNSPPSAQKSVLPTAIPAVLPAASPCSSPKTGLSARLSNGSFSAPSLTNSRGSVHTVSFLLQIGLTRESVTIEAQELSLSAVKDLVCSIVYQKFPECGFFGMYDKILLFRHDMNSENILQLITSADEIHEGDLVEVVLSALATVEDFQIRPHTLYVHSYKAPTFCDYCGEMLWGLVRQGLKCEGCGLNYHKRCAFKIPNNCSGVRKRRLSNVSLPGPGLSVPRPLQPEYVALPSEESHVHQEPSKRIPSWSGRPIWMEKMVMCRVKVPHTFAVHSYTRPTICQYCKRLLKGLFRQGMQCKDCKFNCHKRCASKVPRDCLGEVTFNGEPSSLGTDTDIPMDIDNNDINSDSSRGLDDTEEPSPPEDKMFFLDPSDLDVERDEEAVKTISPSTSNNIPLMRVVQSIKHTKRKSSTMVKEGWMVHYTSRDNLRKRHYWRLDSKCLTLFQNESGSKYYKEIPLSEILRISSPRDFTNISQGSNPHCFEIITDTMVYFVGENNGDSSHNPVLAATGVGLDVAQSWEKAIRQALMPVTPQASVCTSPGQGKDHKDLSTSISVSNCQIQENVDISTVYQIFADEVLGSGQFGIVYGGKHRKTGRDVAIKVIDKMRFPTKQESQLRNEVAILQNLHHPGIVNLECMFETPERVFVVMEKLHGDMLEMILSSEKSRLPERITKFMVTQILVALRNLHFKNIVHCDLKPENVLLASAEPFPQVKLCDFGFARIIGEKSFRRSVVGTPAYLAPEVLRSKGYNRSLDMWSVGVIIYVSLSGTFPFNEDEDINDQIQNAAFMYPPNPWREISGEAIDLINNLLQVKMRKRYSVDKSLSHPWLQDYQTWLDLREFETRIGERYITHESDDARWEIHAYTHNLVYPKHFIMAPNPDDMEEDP

[3] = molecular target: T2, Serine/threonine-protein kinase D3 (Homo sapiens); settings: at 1 µM
[4] = molecular target: T3, cGMP-dependent protein kinase 1 (Homo sapiens) (UniProt Q13976); settings: at 0.1 µM
T3 sequence (whole entry): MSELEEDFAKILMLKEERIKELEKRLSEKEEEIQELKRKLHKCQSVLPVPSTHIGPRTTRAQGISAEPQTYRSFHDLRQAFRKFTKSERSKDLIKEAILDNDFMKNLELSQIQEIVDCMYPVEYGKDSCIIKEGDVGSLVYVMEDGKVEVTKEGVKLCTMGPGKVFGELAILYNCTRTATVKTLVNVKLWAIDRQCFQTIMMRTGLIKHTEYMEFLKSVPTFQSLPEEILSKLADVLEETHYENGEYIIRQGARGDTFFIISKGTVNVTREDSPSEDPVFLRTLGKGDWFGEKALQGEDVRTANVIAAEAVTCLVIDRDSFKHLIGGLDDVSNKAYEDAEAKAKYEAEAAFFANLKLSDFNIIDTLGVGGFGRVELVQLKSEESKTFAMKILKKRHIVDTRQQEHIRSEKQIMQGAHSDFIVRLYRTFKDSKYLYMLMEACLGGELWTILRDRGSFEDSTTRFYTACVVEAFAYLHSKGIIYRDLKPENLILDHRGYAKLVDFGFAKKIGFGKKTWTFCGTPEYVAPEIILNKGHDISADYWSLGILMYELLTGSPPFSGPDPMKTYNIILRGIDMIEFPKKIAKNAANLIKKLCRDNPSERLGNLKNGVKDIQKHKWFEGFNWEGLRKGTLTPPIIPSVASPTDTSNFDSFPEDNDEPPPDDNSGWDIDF

[5] = molecular target: T3, cGMP-dependent protein kinase 1 (Homo sapiens); settings: at 1 µM
[6] = molecular target: T4, cGMP-dependent protein kinase 2 (Homo sapiens) (UniProt Q13237); settings: at 0.1 µM
T4 sequence (whole entry): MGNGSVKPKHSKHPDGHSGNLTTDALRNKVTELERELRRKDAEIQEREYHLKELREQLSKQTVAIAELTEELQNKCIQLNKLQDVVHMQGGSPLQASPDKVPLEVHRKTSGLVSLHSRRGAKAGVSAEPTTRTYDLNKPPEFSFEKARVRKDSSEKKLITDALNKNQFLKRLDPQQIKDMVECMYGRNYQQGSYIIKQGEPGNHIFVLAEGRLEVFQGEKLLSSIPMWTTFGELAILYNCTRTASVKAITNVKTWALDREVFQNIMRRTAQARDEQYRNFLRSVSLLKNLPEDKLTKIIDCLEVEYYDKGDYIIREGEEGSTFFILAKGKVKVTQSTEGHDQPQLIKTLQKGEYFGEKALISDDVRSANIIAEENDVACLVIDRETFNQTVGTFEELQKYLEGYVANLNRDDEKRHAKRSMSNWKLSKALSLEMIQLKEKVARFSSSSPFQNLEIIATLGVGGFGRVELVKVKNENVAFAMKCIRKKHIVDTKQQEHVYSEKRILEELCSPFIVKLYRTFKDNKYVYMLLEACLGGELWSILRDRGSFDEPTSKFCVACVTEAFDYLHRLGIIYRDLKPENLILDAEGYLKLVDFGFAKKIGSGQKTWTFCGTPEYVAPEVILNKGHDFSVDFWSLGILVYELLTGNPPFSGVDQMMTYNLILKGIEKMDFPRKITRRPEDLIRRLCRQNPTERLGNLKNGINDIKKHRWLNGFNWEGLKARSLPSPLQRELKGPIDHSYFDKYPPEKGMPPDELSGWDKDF

[7] = molecular target: T4, cGMP-dependent protein kinase 2 (Homo sapiens); settings: at 1 µM
[8] = molecular target: T5, cAMP-dependent protein kinase catalytic subunit PRKX (Homo sapiens) (UniProt P51817); settings: at 0.1 µM
T5 sequence (whole entry): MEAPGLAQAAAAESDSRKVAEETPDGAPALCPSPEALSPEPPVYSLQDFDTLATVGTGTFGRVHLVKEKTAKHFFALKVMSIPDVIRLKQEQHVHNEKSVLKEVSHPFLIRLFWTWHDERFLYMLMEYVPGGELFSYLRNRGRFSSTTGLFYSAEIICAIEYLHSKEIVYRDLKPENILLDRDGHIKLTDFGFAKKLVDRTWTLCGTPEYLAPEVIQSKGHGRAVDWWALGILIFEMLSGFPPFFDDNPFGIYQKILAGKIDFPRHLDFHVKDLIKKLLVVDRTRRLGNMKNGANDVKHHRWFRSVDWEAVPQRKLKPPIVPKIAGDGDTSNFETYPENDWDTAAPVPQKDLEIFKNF

[9] = molecular target: T5, cAMP-dependent protein kinase catalytic subunit PRKX (Homo sapiens); settings: at 1 µM
[10] = molecular target: Rho-associated protein kinase 1 (Homo sapiens) (UniProt Q13464); settings: at 0.1 µM
[11] = molecular target: Rho-associated protein kinase 1 (Homo sapiens) (UniProt Q13464); settings: at 1 µM
[12] = molecular target: Rho-associated protein kinase 2 (Homo sapiens) (UniProt O75116); settings: at 0.1 µM
[13] = molecular target: Rho-associated protein kinase 2 (Homo sapiens) (UniProt O75116); settings: at 1 µM
[14] = molecular target: Ribosomal protein S6 kinase alpha-1 (Homo sapiens) (UniProt Q15418); settings: at 0.1 µM
[15] = molecular target: Ribosomal protein S6 kinase alpha-1 (Homo sapiens) (UniProt Q15418); settings: at 1 µM
[16] = molecular target: Ribosomal protein S6 kinase alpha-3 (Homo sapiens) (UniProt P51812); settings: at 0.1 µM
[17] = molecular target: Ribosomal protein S6 kinase alpha-3 (Homo sapiens) (UniProt P51812); settings: at 1 µM
[18] = molecular target: Ribosomal protein S6 kinase alpha-2 (Homo sapiens) (UniProt Q15349); settings: at 0.1 µM
[19] = molecular target: Ribosomal protein S6 kinase alpha-2 (Homo sapiens) (UniProt Q15349); settings: at 1 µM
[20] = molecular target: Ribosomal protein S6 kinase alpha-6 (Homo sapiens) (UniProt Q9UK32); settings: at 0.1 µM;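 further: reported value is the mean inhibition of RSK4, from the GSK PKIS kinase inhibitor screen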
Chain of Ribosomal protein S6 kinase alpha-6 (Homo sapiens) (Q9UK32 whole entry): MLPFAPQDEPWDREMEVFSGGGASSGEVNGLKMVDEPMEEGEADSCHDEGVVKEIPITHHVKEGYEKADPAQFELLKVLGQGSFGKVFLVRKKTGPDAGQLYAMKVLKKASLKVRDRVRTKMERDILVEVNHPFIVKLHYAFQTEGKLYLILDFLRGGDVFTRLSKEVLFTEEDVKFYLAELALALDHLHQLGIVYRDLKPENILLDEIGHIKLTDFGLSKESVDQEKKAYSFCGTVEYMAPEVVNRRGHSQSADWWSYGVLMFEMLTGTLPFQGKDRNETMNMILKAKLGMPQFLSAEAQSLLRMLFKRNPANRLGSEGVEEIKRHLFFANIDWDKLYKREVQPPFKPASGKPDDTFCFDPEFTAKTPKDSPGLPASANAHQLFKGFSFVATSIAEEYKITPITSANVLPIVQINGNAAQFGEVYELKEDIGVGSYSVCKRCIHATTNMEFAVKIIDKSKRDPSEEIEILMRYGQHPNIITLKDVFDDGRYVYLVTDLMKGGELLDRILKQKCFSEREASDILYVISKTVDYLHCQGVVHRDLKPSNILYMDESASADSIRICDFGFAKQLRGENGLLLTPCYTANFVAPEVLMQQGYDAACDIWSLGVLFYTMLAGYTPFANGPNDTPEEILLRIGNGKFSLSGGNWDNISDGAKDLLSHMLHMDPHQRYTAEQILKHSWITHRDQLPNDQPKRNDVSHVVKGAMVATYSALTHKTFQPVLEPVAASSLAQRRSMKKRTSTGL

Chain of Ribosomal protein S6 kinase alpha-1 (Homo sapiens) (Q15418 whole entry): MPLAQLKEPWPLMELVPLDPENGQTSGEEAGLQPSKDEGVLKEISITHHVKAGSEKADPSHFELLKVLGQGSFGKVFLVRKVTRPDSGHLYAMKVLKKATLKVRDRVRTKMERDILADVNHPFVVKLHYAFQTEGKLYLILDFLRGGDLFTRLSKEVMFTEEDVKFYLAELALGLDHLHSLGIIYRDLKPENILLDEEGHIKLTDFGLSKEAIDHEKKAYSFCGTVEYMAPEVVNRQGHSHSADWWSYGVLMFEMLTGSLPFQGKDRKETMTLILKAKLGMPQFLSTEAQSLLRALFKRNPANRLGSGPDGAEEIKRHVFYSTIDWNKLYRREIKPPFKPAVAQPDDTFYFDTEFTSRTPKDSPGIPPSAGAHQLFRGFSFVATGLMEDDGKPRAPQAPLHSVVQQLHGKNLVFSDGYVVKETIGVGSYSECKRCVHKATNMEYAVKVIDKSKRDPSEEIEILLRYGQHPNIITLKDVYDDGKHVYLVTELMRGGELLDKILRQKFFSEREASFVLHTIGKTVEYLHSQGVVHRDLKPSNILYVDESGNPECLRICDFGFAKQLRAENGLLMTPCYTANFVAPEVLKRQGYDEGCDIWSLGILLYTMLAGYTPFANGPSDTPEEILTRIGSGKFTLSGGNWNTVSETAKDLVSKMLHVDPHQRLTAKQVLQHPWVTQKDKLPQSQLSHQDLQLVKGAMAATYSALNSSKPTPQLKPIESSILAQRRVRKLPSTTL
Chain of Rho-associated protein kinase 2 (Homo sapiens) (O75116 whole entry, looked up): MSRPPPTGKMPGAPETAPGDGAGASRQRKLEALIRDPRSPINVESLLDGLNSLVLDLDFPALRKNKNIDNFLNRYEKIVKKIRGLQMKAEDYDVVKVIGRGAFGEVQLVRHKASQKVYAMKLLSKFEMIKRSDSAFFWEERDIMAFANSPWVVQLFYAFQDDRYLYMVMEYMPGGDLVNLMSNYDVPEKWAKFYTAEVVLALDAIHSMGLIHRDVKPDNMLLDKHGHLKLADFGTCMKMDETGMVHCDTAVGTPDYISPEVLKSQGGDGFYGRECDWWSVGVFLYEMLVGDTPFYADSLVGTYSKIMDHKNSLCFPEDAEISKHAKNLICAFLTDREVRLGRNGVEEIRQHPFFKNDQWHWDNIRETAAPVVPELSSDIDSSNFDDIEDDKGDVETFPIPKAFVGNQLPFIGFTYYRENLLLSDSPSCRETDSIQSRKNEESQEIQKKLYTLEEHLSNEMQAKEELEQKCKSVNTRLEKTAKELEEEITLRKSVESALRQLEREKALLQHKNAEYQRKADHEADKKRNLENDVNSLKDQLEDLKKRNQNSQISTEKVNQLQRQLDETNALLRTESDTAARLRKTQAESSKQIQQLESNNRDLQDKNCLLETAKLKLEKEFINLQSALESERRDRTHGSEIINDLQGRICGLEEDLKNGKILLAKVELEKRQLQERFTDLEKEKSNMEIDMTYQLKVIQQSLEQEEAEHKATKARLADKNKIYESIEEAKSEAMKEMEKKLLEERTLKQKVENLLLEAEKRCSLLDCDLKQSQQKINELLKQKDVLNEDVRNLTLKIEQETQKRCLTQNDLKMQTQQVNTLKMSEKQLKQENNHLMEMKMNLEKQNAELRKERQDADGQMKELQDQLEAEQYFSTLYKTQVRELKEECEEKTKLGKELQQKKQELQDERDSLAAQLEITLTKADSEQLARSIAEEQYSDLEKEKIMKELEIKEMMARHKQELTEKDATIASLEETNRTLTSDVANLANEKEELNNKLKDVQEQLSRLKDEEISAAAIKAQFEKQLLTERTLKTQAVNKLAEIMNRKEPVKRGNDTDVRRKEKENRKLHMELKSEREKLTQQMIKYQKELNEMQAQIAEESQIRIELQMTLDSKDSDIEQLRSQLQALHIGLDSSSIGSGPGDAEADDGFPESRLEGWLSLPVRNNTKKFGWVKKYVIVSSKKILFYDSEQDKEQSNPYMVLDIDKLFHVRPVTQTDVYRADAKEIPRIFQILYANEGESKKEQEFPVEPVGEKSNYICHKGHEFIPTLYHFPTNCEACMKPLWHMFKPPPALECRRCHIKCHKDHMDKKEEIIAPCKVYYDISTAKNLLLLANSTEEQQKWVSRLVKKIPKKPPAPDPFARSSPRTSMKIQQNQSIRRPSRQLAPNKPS
Chain of Ribosomal protein S6 kinase alpha-2 (Homo sapiens) (Q15349 whole entry): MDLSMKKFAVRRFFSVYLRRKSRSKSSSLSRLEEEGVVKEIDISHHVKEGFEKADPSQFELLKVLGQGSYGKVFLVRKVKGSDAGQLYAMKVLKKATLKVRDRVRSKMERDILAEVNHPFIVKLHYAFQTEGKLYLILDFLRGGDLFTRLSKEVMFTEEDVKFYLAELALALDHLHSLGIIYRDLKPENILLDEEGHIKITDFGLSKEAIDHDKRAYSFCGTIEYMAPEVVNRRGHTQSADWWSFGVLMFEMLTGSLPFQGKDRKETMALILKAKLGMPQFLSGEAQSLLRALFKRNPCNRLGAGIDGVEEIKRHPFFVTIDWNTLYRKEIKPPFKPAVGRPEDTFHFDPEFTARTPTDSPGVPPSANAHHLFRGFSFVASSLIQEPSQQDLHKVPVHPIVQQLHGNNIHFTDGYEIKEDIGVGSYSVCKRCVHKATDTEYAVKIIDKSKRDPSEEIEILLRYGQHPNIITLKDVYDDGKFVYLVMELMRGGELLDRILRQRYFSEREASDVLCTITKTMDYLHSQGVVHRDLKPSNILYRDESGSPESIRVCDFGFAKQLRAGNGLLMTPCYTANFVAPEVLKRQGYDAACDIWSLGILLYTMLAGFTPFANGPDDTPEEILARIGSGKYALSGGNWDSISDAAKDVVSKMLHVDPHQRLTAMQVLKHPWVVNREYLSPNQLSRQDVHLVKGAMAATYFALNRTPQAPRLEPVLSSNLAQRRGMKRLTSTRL
Chain of Ribosomal protein S6 kinase alpha-3 (Homo sapiens) (P51812 whole entry): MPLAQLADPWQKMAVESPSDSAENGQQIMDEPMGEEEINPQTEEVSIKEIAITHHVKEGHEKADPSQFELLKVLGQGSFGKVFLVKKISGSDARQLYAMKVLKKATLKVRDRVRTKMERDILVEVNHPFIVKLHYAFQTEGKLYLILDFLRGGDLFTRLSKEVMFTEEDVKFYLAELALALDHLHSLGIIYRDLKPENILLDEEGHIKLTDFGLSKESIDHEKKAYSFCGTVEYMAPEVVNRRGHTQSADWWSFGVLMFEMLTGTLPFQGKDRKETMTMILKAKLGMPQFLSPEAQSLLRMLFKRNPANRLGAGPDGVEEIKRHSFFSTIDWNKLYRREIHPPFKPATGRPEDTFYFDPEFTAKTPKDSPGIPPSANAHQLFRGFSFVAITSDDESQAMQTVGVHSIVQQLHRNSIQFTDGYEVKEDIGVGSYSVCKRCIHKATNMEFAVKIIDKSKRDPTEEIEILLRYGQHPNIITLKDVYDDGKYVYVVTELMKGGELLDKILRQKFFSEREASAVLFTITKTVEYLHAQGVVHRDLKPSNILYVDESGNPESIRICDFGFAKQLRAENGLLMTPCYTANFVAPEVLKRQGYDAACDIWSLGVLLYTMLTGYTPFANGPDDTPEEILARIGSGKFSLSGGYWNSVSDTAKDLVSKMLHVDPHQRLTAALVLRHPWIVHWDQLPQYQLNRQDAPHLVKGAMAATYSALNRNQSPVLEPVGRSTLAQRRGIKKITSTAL

SMILES	inhibition [1]	inhibition [2]	inhibition [3]	inhibition [4]	inhibition [5]	inhibition [6]	inhibition [7]	inhibition [8]	inhibition [9]	inhibition [10]	inhibition [11]	inhibition [12]	inhibition [13]	inhibition [14]	inhibition [15]	inhibition [16]	inhibition [17]	inhibition [18]	inhibition [19]	inhibition [20]
Cc1ccc(O)cc1Nc1ccnc2ccc(S(C)(=O)=O)cc12	33.2%	6.86%	22.7%	2.84%	4.22%	1.71%	4.03%	2.75%	4.14%	1.34%	1.52%	4.28%	5.46%	2.4%	0.29%	0.8%	1.28%	3.52%	3.02%	2.13%
CN(C)C(=O)O[C@@H]1CN[C@@H](C#Cc2cc3ncnc(Nc4ccc(OCc5cccc(F)c5)c(Cl)c4)c3s2)C1	5.06%	1.06%	4.35%	-0.86%	1.64%	0.46%	2.7%	-0.77%	-1.92%	-0.58%	1.13%	-1.58%	-0.74%	0.43%	0.71%	0.2%	1.13%	0.12%	2.54%	0.51%
NS(=O)(=O)c1ccc(Nc2cc(-c3cccc(O)c3)n[nH]2)cc1	7.41%	6.55%	8.42%	5.01%	5.23%	3.66%	5.03%	3.04%	2.25%	1.47%	2.17%	3.43%	4.85%	2.5%	6.11%	2.14%	6.36%	1.18%	5.39%	1.24%
NS(=O)(=O)c1cccc(-c2cc3ccncc3cc2OCc2ccccc2)c1	5.47%	6.19%	6.3%	3.6%	4.53%	2.72%	5.57%	1.93%	0.54%	0.94%	2.75%	2.25%	2.26%	1.02%	2.9%	0.82%	2.13%	2.81%	2.38%	2.55%
